# Out of some 39,000 compounds screened, about 500 (1.3%) were called active. The full list was thinned out, with actives kept by preference.
# Test system: S. aureus RN4220
# Experiment: growth inhibition call (relative growth <= 0.2)
# Details: 50 µM
row,Structure (SMILES),growth inhibition call
1,NC(=O)N1C(=O)[C@H]2[C@H](C1=O)[C@H]1C=C(c3ccc(CO)cc3)[C@@H]2[C@@H](C2CC2)N1Cc1cc2c(cc1Br)OCO2,inactive
2,C[C@H]1CN([C@@H](C)CO)C(=O)c2cc(NC(=O)c3ccncc3)ccc2O[C@@H]1CN(C)S(=O)(=O)c1ccc(F)cc1,inactive
3,C[C@H]1CN([C@@H](C)CO)C(=O)c2cc(C3=CCCC3)cnc2O[C@H]1CN(C)C(=O)Nc1ccc(C(F)(F)F)cc1,inactive
4,Cc1ccc(S(=O)(=O)N(C)C[C@H]2Oc3c(NS(=O)(=O)c4ccc(F)cc4)cccc3C(=O)N([C@@H](C)CO)C[C@H]2C)cc1,inactive
5,C[C@H](CO)N1C[C@H](C)[C@H](CN(C)C(=O)Nc2ccc(F)cc2)OCc2ccccc2-c2ccccc2C1=O,inactive
6,CC(C)c1cc(=O)n2nc(N)nc2[nH]1,inactive
7,C[C@@H]1CN([C@@H](C)CO)C(=O)c2cc(NC(=O)NC3CCCCC3)ccc2O[C@H]1CN(C)Cc1ccc(C(=O)Nc2ccccc2N)cc1,inactive
8,COc1ccc(cc1)CN1CC[C@]2(CC1)CN([C@H](CO)c1[nH]c3cc(ccc3c12)OC)C(=O)Nc1ccc(cc1)F,inactive
9,CCOC(=O)CCC(=O)O[C@H]1[C@H](O[C@@H]2[C@@H](C)[C@H](O[C@H]3C[C@@](C)(OC)[C@@H](O)[C@H](C)O3)[C@@H](C)C(=O)O[C@H](CC)[C@@](C)(O)[C@H](O)[C@@H](C)C(=O)[C@H](C)C[C@@]2(C)O)O[C@H](C)C[C@@H]1N(C)C,active
10,CC(C)NC(=O)N(C)C[C@H]1OCCCC[C@@H](C)Oc2ccc(NC(=O)C3CCCCC3)cc2C(=O)N([C@H](C)CO)C[C@H]1C,inactive
11,CC(C)(Sc1cc(C(C)(C)C)c(O)c(C(C)(C)C)c1)Sc1cc(C(C)(C)C)c(OCC(=O)O)c(C(C)(C)C)c1,active
12,CNC1C(O)C(OC2C(N)CC(N)C(OC3OC(CN)=CCC3N)C2O)OCC1(C)O.O=S(=O)(O)O (stereo not drawn),active
13,O=C(C[C@H]1CC[C@H]2[C@@H](COC[C@H](O)CN2C(=O)Nc2cccc(Cl)c2)O1)NCc1ccccc1F,inactive
14,C[C@H](CO)N1C[C@H](C)[C@@H](CN(C)C(=O)Nc2cccc3ccccc23)Oc2ccc(NC(=O)Nc3cccc4ccccc34)cc2CC1=O,inactive
15,O=C(C[C@@H]1CC[C@H]2[C@@H](COC[C@H](O)CN2C(=O)Nc2cccc(Cl)c2)O1)NCCCN1CCOCC1,active
16,Cc1cn([C@H]2C[C@H](O)[C@@H](CO)O2)c(=O)[nH]c1=O,inactive
17,C[C@@H]1CN([C@H](C)CO)S(=O)(=O)c2ccc(C#CC3(O)CCCC3)cc2O[C@H]1CN(C)C(=O)Cc1cccnc1,inactive
18,C[C@@H]1CCCCO[C@H](CN(C)C(=O)Nc2cccc3ccccc23)[C@H](C)CN([C@@H](C)CO)C(=O)c2cc(NS(=O)(=O)c3ccc(Cl)cc3)ccc2O1,inactive
19,Cc1ccc(S(=O)(=O)N(C)C[C@H]2Oc3ccc(NS(=O)(=O)c4ccccc4)cc3C(=O)N([C@@H](C)CO)C[C@@H]2C)cc1,inactive
20,Cn1cnc(CCNC(=O)C[C@H]2CC[C@@H]3[C@H](COC[C@@H](O)CN3C(=O)Nc3ccc(C(F)(F)F)cc3)O2)c1,inactive
21,O=C(O)[C@@H]1C(=CCO)O[C@H]2CC(=O)N12,inactive
22,CCCC#Cc1ccc2c(c1)O[C@@H](CN(C)C(=O)c1cnccn1)[C@@H](C)CN([C@@H](C)CO)S2(=O)=O,inactive
23,C[C@H]1CN([C@@H](C)CO)C(=O)Cc2cc(NS(=O)(=O)c3ccc(F)cc3)ccc2O[C@@H]1CN(C)S(C)(=O)=O,inactive

row,Structure (SMILES),growth inhibition call
1,CO[C@@H]1CN(C)C(=O)c2cc(NC(=O)Nc3cccc(Cl)c3)ccc2OC[C@H](C)N(C(=O)Nc2c(C)noc2C)C[C@H]1C,inactive
2,COc1ccc(S(=O)(=O)N(C)C[C@@H]2OCc3cn(nn3)CCCC(=O)N([C@H](C)CO)C[C@H]2C)cc1,inactive
3,C[C@@H]1CN([C@H](C)CO)C(=O)c2cc(NC(=O)C3CCCCC3)ccc2O[C@@H](C)CCCCO[C@@H]1CN(C)Cc1ccc2c(c1)OCO2,inactive
4,COCC#Cc1cnc2c(c1)C(=O)N([C@H](C)CO)C[C@H](C)[C@@H](CN(C)C(=O)c1ccc3c(c1)OCO3)O2,inactive
5,C[C@@H]1CN([C@@H](C)CO)C(=O)Cc2cc(NS(=O)(=O)c3cn(C)cn3)ccc2O[C@H]1CN(C)Cc1ccc(C(=O)Nc2ccccc2N)cc1,inactive
6,O=C(O)c1ccccc1-c1ccco1,inactive
7,COC(=O)OCOc1c2n(ccc1=O)N([C@@H]1c3ccccc3SCc3c1ccc(F)c3F)[C@@H]1COCCN1C2=O,inactive
8,CCCCCCCCCCCCCCCC[N+](C)(C)Cc1ccccc1.[Cl-],inactive
9,Cc1noc(C)c1NC(=O)N(C)C[C@H]1OCCCC[C@@H](C)Oc2ccc(NS(=O)(=O)c3ccc(Cl)cc3)cc2C(=O)N([C@@H](C)CO)C[C@@H]1C,inactive
10,CC(=O)N(C)C[C@H]1Oc2ncc(C#C[C@H](C)O)cc2C(=O)N([C@H](C)CO)C[C@H]1C,inactive
11,CN1C[C@H](C(N)=O)CC1=O,inactive
12,NC1=CC(=O)c2ccccc2C1=O,inactive
13,CC(C)c1cc2c(cc1S(=O)(=O)O)[C@@]1(C)CCC[C@@](C)(C(=O)O)[C@@H]1CC2,inactive
14,Cc1cccnc1[C@H](c1ccc(F)cc1)N(C)C(=O)C1CCN(CCOc2ccc(Cl)cc2Cl)CC1,active
15,CCC=C(C(=O)NC1C(=O)N2C(C(=O)OCOC(=O)C(C)(C)C)=C(COC(N)=O)CSC12)c1csc(N)n1.Cl (stereo not drawn),inactive
16,NCC[C@H](O)C(=O)N[C@@H]1C[C@H](N)[C@@H](O[C@H]2O[C@H](CN)[C@@H](O)[C@H](O)[C@H]2O)[C@H](O)[C@H]1O[C@H]1O[C@H](CO)[C@@H](O)[C@H](N)[C@H]1O,active
17,O=C(C[C@@H]1C=C[C@@H](NS(=O)(=O)c2ccc(F)cc2)[C@H](CO)O1)N1CCC(Cc2ccccc2)CC1,inactive
18,O=C(O)c1ccccc1-c1c2cc(I)c(=O)c(I)c-2oc2c(I)c(O)c(I)cc12,active
19,C[C@@H]1CN([C@H](C)CO)C(=O)CCCn2nncc2CO[C@H]1CN(C)C(=O)Nc1ccnc(N2CCOCC2)c1,inactive
20,COc1cc(Cc2cnc(N)nc2N)cc(OC)c1OC,active
21,CN(C)CCOc1ccc(C(=C(CCCl)c2ccccc2)c2ccccc2)cc1.O=C(O)CC(O)(CC(=O)O)C(=O)O,active
22,CCC(=O)OC1C(OC2C(C)C(OC3CC(C)(OC)C(O)C(C)O3)C(C)C(=O)OC(CC)C(C)(O)C(O)C(C)C(=O)C(C)CC2(C)O)OC(C)CC1N(C)C.CCCCCCCCCCCCOS(=O)(=O)O (stereo not drawn),inactive
23,C[C@@H]1CN([C@@H](C)CO)C(=O)c2cccc(NS(C)(=O)=O)c2O[C@H]1CN(C)C(=O)Nc1ccc(F)cc1,inactive

row,Structure (SMILES),growth inhibition call
1,N=C(N=C(N)N)Nc1cc(-c2cccs2)n[nH]1,inactive
2,CN(C)C(=O)c1ccc(-c2cccc(-c3nc(C(=O)NC4CCCC4)cc4c3[C@@H](CCO)N([S@](=O)C(C)(C)C)C4)c2)cc1,inactive
3,C[C@H](CO)N1C[C@H](C)[C@H](CN(C)C(=O)Cc2cccnc2)Oc2cc(-c3cncnc3)ccc2S1(=O)=O,inactive
4,C=CCc1ccc(O[C@@H]2O[C@H](CO[C@@H]3O[C@@H](C)[C@H](O)[C@@H](O)[C@H]3O)[C@@H](O)[C@H](O)[C@H]2O)c(O)c1,inactive
5,C[C@@H]1CN([C@@H](C)CO)C(=O)c2cc(-c3cccc(C(=O)N(C)C)c3)cnc2O[C@H]1CN(C)S(=O)(=O)c1ccc(F)cc1,inactive
6,COc1ccc(C#Cc2ccc3c(c2)[C@]2(C(=O)N3)[C@H](C(=O)O)[C@H]3C(=O)O[C@H](c4ccccc4)[C@H](c4ccccc4)N3[C@@H]2c2ccc(O)cc2)cc1,inactive
7,CC(C)(C)[S@@+]([O-])N1Cc2cc(C(=O)NCc3ccc4c(c3)OCO4)nc(-c3ccc(-c4ccc(C#N)cc4)cc3)c2[C@H]1CCO,inactive
8,C[C@H](CO)N1C[C@H](C)[C@@H](CN(C)C(=O)Nc2cccc3ccccc23)Oc2c(NC(=O)Nc3ccc(C(F)(F)F)cc3)cccc2C1=O,active
9,C/C(=C\C(=O)OCCCCCCCCC(=O)O)C[C@@H]1OC[C@H](C[C@@H]2O[C@H]2[C@@H](C)[C@H](C)O)[C@@H](O)[C@H]1O,inactive
10,CC[C@H]1OC(=O)C[C@@H](O)[C@H](C)[C@@H](O[C@@H]2O[C@H](C)[C@@H](O[C@H]3C[C@@](C)(O)[C@@H](O)[C@H](C)O3)[C@H](N(C)C)[C@H]2O)[C@@H](CC=O)C[C@@H](C)C(=O)/C=C/C(C)=C/[C@@H]1CO[C@@H]1O[C@H](C)[C@@H](O)[C@@H](OC)[C@H]1OC,active
11,C[C@H]1CN([C@@H](C)CO)C(=O)c2cccc(NC(=O)Nc3ccc(C(F)(F)F)cc3)c2O[C@@H]1CN(C)C(=O)Nc1ccc(C(F)(F)F)cc1,inactive
12,COc1ccc(S(=O)(=O)Nc2ccc3c(c2)C(=O)N([C@@H](C)CO)C[C@@H](C)[C@H](CN(C)C(=O)Nc2ccc4c(c2)OCO4)OCCCC[C@@H](C)O3)cc1,inactive
13,Cc1ccc(S(=O)(=O)Nc2ccc3c(c2)CC(=O)N([C@@H](C)CO)C[C@H](C)[C@H](CN(C)S(=O)(=O)c2c(C)noc2C)O3)cc1,inactive
14,COc1ccccc1S(=O)(=O)N(C)C[C@@H]1OCc2cnnn2CCCC(=O)N([C@H](C)CO)C[C@@H]1C,inactive
15,COc1ccc(S(=O)(=O)Nc2cccc3c2O[C@@H](CN(C)S(=O)(=O)c2cn(C)cn2)[C@@H](C)CN([C@H](C)CO)C3=O)cc1,inactive
16,Cl.N=C(N)n1cccn1,active
17,CC[C@H]1OC(=O)[C@H](C)[C@@H](O[C@H]2C[C@@](C)(OC)[C@@H](O)[C@H](C)O2)[C@H](C)[C@@H](O[C@@H]2O[C@H](C)C[C@H](N(C)C)[C@H]2O)[C@](C)(O)C[C@@H](C)[C@@H]2N[C@@H](COCCOC)O[C@H]([C@H]2C)[C@]1(C)O,active
18,C[C@@H]1CCCCO[C@H](CN(C)S(=O)(=O)c2cn(C)cn2)[C@H](C)CN([C@@H](C)CO)C(=O)c2cc(NS(=O)(=O)c3ccc(F)cc3)ccc2O1,inactive
19,COc1ccc(S(=O)(=O)Nc2ccc3c(c2)C(=O)N([C@H](C)CO)C[C@@H](C)[C@@H](CN(C)C(=O)NC2CCCCC2)OCCCC[C@H](C)O3)cc1,inactive
20,O=C1OC2(c3ccc(O)cc3Oc3cc(O)ccc32)c2ccccc21,inactive
21,C[C@@H]1CN([C@@H](C)CO)C(=O)c2cccc(NC(=O)Nc3ccc(C(F)(F)F)cc3)c2O[C@H]1CN(C)C(=O)NC1CCCCC1,inactive
22,Brc1ccc(CSc2c[nH]c3ccccc23)cc1,active

# — the antibiotic and cytotoxicity screens of Wong et al. (2023)
